HT1080NT lethal: kills 2HG-producing HT-1080-NT fibrosarcoma cells. HT-1080-NT fibrosarcoma viability, CellTiter-Glo ATP luminescence, 48 h. Potency, µM (titrated, usually from 46.1 µM), inactives show top-dose activity, negative = less viability, hits mostly cytotoxic. 1.6% of 360,000 active. AID 686970;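 note: NT is the 2HG producing partner of a matched IDH1 knockdown line; potency is the fitted concentration of half-maximal effect; 0% = DMSO-treated cells and -100% = media-only wells without cells; nearly all actives have a fitted effect of over 55% in size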
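Compounds were tested in concentration-response format on HT-1080-NT cells for 48 hours at 37 degrees C. Cell viability came from CellTiter-Glo luminescence; curves were classified by r2, response magnitude and activity.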
HT1080 IDH1KD tx: kills HT-1080 cells with IDH1 knockdown. HT-1080 IDH1 knockdown viability, ATP luminescence, 48 h. Potency, µM (highest dose often 46.1 µM), for the others: at the highest dose activity, negative = toxicity, actives largely listed as cytotoxic. 2% of 360,000 active. AID 686971;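 note: potency is the fitted concentration of half-maximal effect; 0% = DMSO wells and -100% = cell-free medium wells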
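Viability of IDH1-knockdown HT-1080 fibrosarcoma cells was assessed by CellTiter-Glo after 48 h at 37 °C with titrated compound; concentration-effect curves were classified by fit quality and response size.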
TDP1 cell CPT: DT40-hTDP1 cell growth loss with CPT; Potency, µM (highest dose often 46.2 µM), for the others: at the top dose activity change, negative = growth inhibition, most hits filed as inhibitors; 12% of 420,000 active; chicken DT40 Tdp1-/-;hTDP1 cells + 20 nM CPT, ATP luminescence, 48 h; note: potency is the fitted concentration of half-maximal effect; nearly all actives have a fitted effect of over 55% in size
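Chicken DT40 Tdp1-/- cells complemented with human TDP1, 400 cells/well, exposed to compounds plus 20 nM camptothecin for at least 48 h at 37 C; viability read as ATP content by CellTiter-Glo luminescence.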
ELG1 repair inh: ELG1-dependent DNA repair inhibition | HEK293T ELG1-luciferase reporter, luminescence, 16 h; DNA damage induced by 5-fluorouridine | 2.3% of 330,000 active | Potency, µM (titrated, usually from 46.1 µM), without a hit: at the highest dose activity change, negative = inhibition, hits mostly inhibitors; note: potency is the fitted concentration of half-maximal effect; nearly all actives have a fitted effect of over 55% in size
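Overnight (16 hr) co-exposure of 2,000 cells/well to 5-fluorouridine and compound at 37 °C preceded detection. Luciferase was quantified via ONE-Glo luminescence; loss of signal denotes inhibition.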
IL-1B inflam inh: blocks inflammasome-driven IL-1 beta release; THP-1 LPS/ATP IL-1B secretion, AlphaLISA, 16 h; hits give low values; activity change, % at 57.5 µM; 4.7% of 360,000 active; AID 743279; in the data active = activity change below about -50%; inconclusive = mostly about -30% to -49%
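Secreted IL-1B measured by AlphaLISA bead assay after 16 h compound exposure of THP-1 cells; compounds (final up to 57.5 uM) added 1 h before LPS (250 ng/mL) and ATP (1.25 mM) stimulation; lower signal means less secretion.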
DT40 TDP1 no CPT: qHTS for Inhibitors of human tyrosyl-DNA phosphodiesterase 1 (TDP1): qHTS in cells in absence of CPT. Potency, µM (series often up to 46.2 µM), inactives show at the top dose activity change, negative = growth inhibition, hits mostly inhibitors. DT40 Tdp1-/- hTDP1 cells, no CPT, ATP luminescence, 48 h. 15% of 420,000 active; note: potency is the fitted concentration of half-maximal effect; nearly all actives have a fitted effect of over 55% in size
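Growth of hTDP1-complemented DT40 Tdp1-knockout cells is measured by ATP luminescence after at least 48 hr compound exposure at 37 °C, with DMSO substituting for the 20 nM CPT used in the parallel screen.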
* marks the source's active call; other numbers are inactive results; ? = inconclusive; nt = no result shown; [ ] = dose if it differs, or a comment. In the library only some 19% were active in any assay of this set; here they are far more common. Unless noted, calls come from the whole dose curve; as a rule, active = well fitted curve in the direction sought with a large enough effect; inconclusive = small, poorly fitted or top-dose-only effect, or another doubt; inactive = no such curve, though single readings can be large; an effect the other way counts as inactive or inconclusive. Unless noted, % is set by controls: 0 for no effect and ±100 for the full control effect.

SMILES | HT1080NT lethal | HT1080 IDH1KD tx | TDP1 cell CPT | ELG1 repair inh | IL-1B inflam inh | DT40 TDP1 no CPT
COc1ccc(NC(=O)CCc2nc(C3=CCN(Cc4cccc(C)c4)CC3)no2)c(OC)c1 | nt | nt | 16µM* | nt | nt | 12µM*
CCCCCn1c(=O)c(C(=O)NCc2ccncc2)c(O)c2ccccc21 | -19% | -29% | ? | -29% | 92 | ?
COC(=O)[C@H](Cc1ccccc1)N(Cc1ccccc1)S(=O)(=O)N(Cc1ccccc1)[C@@H](Cc1ccccc1)C(=O)OC | 2% | 2% | 23µM* | ? | 30 | 12µM*
Clc1ccccc1Cl | nt | nt | -10% | nt | nt | -6%
O=P(N1CC1)(N1CC1)N1CCc2ccccc21 | ? | -7% | 7.3µM* | nt | 30 | 8.2µM*
COC(=O)[C@@]12CCCCN1[C@H](c1ccc(-c3ccc(Cl)c(Cl)c3)c(OC)c1)[C@@H]1C(=O)N(C)C(=O)[C@@H]12 | -2% | 7% | 12µM* | nt | -52* | 10µM*
CCN[C@H](C)Cc1cccc(C(F)(F)F)c1 | nt | nt | 3%[92.5 µM] | nt | nt | 4%[92.5 µM]
Cc1ccc(NC(=O)c2cnc3sc(N4CCOCC4)nn3c2=O)cc1N(C)C | nt | nt | 15µM* | nt | nt | 21µM*
CCc1ccc(Nc2nc3c(S(=O)(=O)c4ccc(C)cc4)nnn3c3ccsc23)cc1 | nt | nt | 3.7µM* | nt | nt | 3.7µM*
O=C(CCc1nc(C2=CCN(Cc3cccc(Cl)c3)CC2)no1)Nc1ccccc1F | nt | nt | 15µM* | nt | nt | 12µM*
C=C(C)C1CNC(C(=O)O)C1CC(=O)O (centres undefined) | nt | nt | -1% | nt | nt | 1%
C#CCN(C[C@@H]1[C@@H](OC(=O)Nc2c(C)noc2C)[C@@H](OC(=O)Nc2c(C)noc2C)Cn2c(=O)n(CCCCCC)c(=O)n21)S(=O)(=O)c1ccc(C)cc1 | -13% | -10% | 18µM* | nt | -59* | 21µM*
O=C1CN=C(c2ccccc2)c2cc([N+](=O)[O-])ccc2N1 | 6% | -3% | -21% | 6% | -78* | 3%
COc1ccc(OC)c(C(Nc2ccccc2)P(=O)(OC(C)C)OC(C)C)c1 (centres undefined) | -5% | 0% | ? | ? | 8 | 16µM*
C[C@]12CCC3C(CC[C@H]4C[C@H](O)CC[C@]34C)C1CCC2=O (some centres undefined) | -2% | 4% | 1% | 8% | 22 | ?
C[C@]12CC[C@@H](O)C[C@@H]1CC[C@@H]1[C@@H]2CC[C@]2(C)C(=O)CC[C@@H]12 | 10% | 3% | -22% | nt | 29 | ?
CC(=NCc1ccc2c(c1)OCO2)c1c(O)n(-c2ccc(C)cc2)c(=O)[nH]c1=O | -7% | -15% | -4% | 1% | -3 | -8%
C=C[C@@H]1C[C@@]1(C)[C@@H](NP(=O)(c1ccccc1)c1ccccc1)c1ccccc1 | 0% | 0% | ? | -9% | -5 | 15µM*
CCOC(=O)c1ccccc1C(=O)OCC | nt | nt | 4% | nt | 21 | 0%
COc1cccc2c1C13CC[N+]4(CC5CC5)CO[C@]1(CCC(=O)C3)C4C2 | nt | nt | 3% | nt | nt | -12%
CCN(CC)P(=O)(Nc1ccc(Br)cc1)c1c(C)nn(CCC#N)c1NC(=O)c1ccc(Cl)cc1 (centres undefined) | -2% | -2% | ? | -3% | -19 | ?
COc1ccccc1N1CCN(Cc2ccc(Cl)cc2Cl)CC1 | -23% | 0% | ? | -13% | -3 | ?
S=C=Nc1ccccn1 | 25% | 12% | -24% | ? | 21 | ?
CCOC(=O)c1c(-n2c(C)cc(C=C3C(=O)NC(=O)NC3=O)c2C)sc2c1CCCC2 | 9% | 0% | ? | -2% | -15 | 18µM*
O=P(Oc1ccccc1)(Oc1ccccc1)C(O)c1ccccc1 (centres undefined) | 12% | 9% | -20% | 2% | 8 | 0%
SMILES | HT1080NT lethal | HT1080 IDH1KD tx | TDP1 cell CPT | ELG1 repair inh | IL-1B inflam inh | DT40 TDP1 no CPT
CC(=O)Nc1ccc(NC(=O)Oc2ccccc2)cc1 | 9% | 10% | -22% | ? | 0 | 4%
Cc1cc(C)c(N)cc1C | 22% | 7% | -12% | 15% | 4 | ?
CC(=O)c1cccc(NC(=O)c2cccn(Cc3cccc(C)c3)c2=O)c1 | nt | nt | 23µM* | nt | nt | 21µM*
C=C1C(=O)O[C@@H]2C[C@@H](C)[C@H]3C=CC(=O)[C@]3(O)C[C@@H]12 | -19% | -16% | 4.6µM* | 13% | -99* | 4.6µM*
COC(=O)c1cn(S(=O)(=O)c2ccccc2)c2ccccc12 | -7% | -5% | ? | -4% | -2 | 26µM*
CCC(=O)O[C@](Cc1ccccc1)(c1ccccc1)[C@H](C)CN(C)C | nt | nt | 43µM* | nt | nt | 38µM*
CCN1CCN(/C=N/c2nc(C)cs2)CC1 | 4% | 7% | -10% | ? | 15 | 1%
O=C1NC[C@H](CCCCN2C[C@H](Cc3ccccc3)N(CC3CCCCC3)C(=O)C2=O)N(CCC2CCCCC2)C1=O | 15% | 3% | ? | nt | -8 | ?
C[C@@H]1CN([C@H](C)CO)C(=O)c2c(c3ccccc3n2C)-c2ccccc2CO[C@@H]1CN(C)Cc1ccc(O)cc1 | -6% | -5% | 21µM* | nt | ? | 15µM*
CC(C)CN1Cc2cc(-c3cccc(F)c3)ccc2-n2nncc2C1 | 0% | -18% | ? | nt | -6 | ?

Screening data as filed in PubChem.
